Among the data in PubChem BioAssay AID1508601 (ICCB-Longwood Screening Facility, Harvard Medical School, 2020) are nuclei count, normalised and p53-positive nuclei, normalised values, retold here.

The whole screen tested about 5,700 compounds, of which about 85 (1%) were called active. Rule as the data show it: active = p53-positive nuclei above about 36% (passing the limit was not always enough); inactive = the rest. This excerpt belongs to a sample that is enriched for actives.

A short description of assay [1]: p53 stabilisation in HPV-positive human cells, imaging, p53-positive nuclei imaging, 24 h, 48 h (AID 1508601). The conditions noted are these: 24/48 h.
For assay [2], the target named is Cellular tumor antigen p53 (Homo sapiens) (UniProt P04637). The description is as above. The conditions noted are these: 24/48 h, stronger effect = higher value.
Cellular tumor antigen p53 (Homo sapiens), sequence (P04637 whole entry, looked up): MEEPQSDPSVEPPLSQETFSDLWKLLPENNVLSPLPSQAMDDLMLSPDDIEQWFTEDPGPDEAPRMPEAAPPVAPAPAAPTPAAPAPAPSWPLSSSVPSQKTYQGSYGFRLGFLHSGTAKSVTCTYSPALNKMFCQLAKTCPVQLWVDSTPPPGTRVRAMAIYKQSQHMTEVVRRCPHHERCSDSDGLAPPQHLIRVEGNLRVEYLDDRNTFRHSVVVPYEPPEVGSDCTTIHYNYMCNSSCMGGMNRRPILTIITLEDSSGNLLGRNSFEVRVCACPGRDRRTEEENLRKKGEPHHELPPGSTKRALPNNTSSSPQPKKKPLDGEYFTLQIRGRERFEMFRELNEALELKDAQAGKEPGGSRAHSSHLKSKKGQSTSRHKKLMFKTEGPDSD
The mark [3] stands for this setting: measured here: cell number at 24 h, Library stock concentration: 3.33 mM.
Where [4] appears, read: measured here: cell number at 48 h, Library stock concentration: 3.33 mM.
[5] abbreviates: Library stock concentration: 3.33 mM.
Setting [6] is: measured here: p53 positive nuclei at 24 h, Library stock concentration: 3.33 mM.
Where [7] appears, read: measured here: cell number at 24 h, Library stock concentration: 80 uM.
[8] abbreviates: measured here: cell number at 24 h, Library stock concentration: 400 uM.
The mark [9] stands for this setting: measured here: cell number at 24 h, Library stock concentration: 2 mM.
Where [10] appears, read: measured here: cell number at 24 h, Library stock concentration: 10 mM.
The mark [11] stands for this setting: measured here: cell number at 48 h, Library stock concentration: 80 uM.
The mark [12] stands for this setting: measured here: cell number at 48 h, Library stock concentration: 400 uM.
The mark [13] stands for this setting: measured here: cell number at 48 h, Library stock concentration: 2 mM.
The mark [14] stands for this setting: measured here: cell number at 48 h, Library stock concentration: 10 mM.
The mark [15] stands for this setting: Library stock concentration: 80 uM.
[16] abbreviates: Library stock concentration: 400 uM.
[17] abbreviates: Library stock concentration: 2 mM.
Where [18] appears, read: Library stock concentration: 10 mM.
The mark [19] stands for this setting: measured here: p53 positive nuclei at 24 h, Library stock concentration: 80 uM.
Setting [20] is: measured here: p53 positive nuclei at 24 h, Library stock concentration: 400 uM.
The mark [21] stands for this setting: measured here: p53 positive nuclei at 24 h, Library stock concentration: 2 mM.
[22] abbreviates: measured here: p53 positive nuclei at 24 h, Library stock concentration: 10 mM.

Consider `Cc1cn(C2OC(CO)C(O)C2F)c(=O)[nH]c1=O` (stereo not drawn), for which the nuclei count, normalised in assay [1] (setting [3]) was 108%; in assay [1] (setting [4]), 103%. For the same compound, the p53-positive nuclei, normalised was -0.314% (inactive) in assay [2] (setting [5]) and -0.356% in assay [2] (setting [6]).
On to `COC(=O)N1C(=O)[C@](c2ccccc2)(C2CCCC2)N1C(=O)OC`, for which the nuclei count, normalised in assay [1] (setting [7]) was determined as 90.3%; in assay [1] (setting [8]), 87.6%; in assay [1] (setting [9]) it was 93.9%; in assay [1] (setting [10]), 90.1%; in assay [1] (setting [11]), 91.7%; in assay [1] (setting [12]) it was 93.5%. The nuclei count, normalised was found to be 99.5% in assay [1] (setting [13]) and 96.9% in assay [1] (setting [14]). Moreover, the p53-positive nuclei, normalised is -0.0853% (inactive) in assay [2] (setting [15]); -0.162% (inactive) in assay [2] (setting [16]); 0.00515% (inactive) in assay [2] (setting [17]); 0.0597% (inactive) in assay [2] (setting [18]); -0.136% in assay [2] (setting [19]); -0.136% in assay [2] (setting [20]). For the same compound, the p53-positive nuclei, normalised in assay [2] (setting [21]) stood at 0.165%; in assay [2] (setting [22]) it was 0.0248%.
For `Cc1cc(C)c(C=C2C(=O)Nc3ccccc32)[nH]1`, the results for the nuclei count, normalised in assay [1] (setting [3]) and in assay [1] (setting [4]) were 116% and 119%, respectively. Further, the p53-positive nuclei, normalised in assay [2] (setting [5]) was -0.0521% (inactive); in assay [2] (setting [6]), -0.278%.
With `Cc1cc(C)c(/C=C2\C(=O)Nc3ccccc32)[nH]1`, the nuclei count, normalised in assay [1] (measured here: cell number at 24 h, concentration not given here) was found to be 96.2%; in assay [1] (measured here: cell number at 48 h, concentration not given here), 102%. Also, the p53-positive nuclei, normalised in assay [2] (concentration not given here) was 0.0559% (inactive); in assay [2] (measured here: p53 positive nuclei at 24 h, concentration not given here), 0.0506%.
`COc1cc(=C2C=c3ccccc3=N2)[nH]c1=Cc1[nH]c(C)cc1C`: the nuclei count, normalised in assay [1] (setting [7]) is 104%; in assay [1] (setting [8]) it was 82.2%; in assay [1] (setting [9]) it was 74.9%; in assay [1] (setting [3]), 71.2%; in assay [1] (setting [10]), 65.9%; in assay [1] (setting [11]), 101%. Moreover, the nuclei count, normalised in assay [1] (setting [12]) came out at 75.4%; in assay [1] (setting [13]) it was 60.3%; in assay [1] (setting [4]), 61.8%; in assay [1] (setting [14]), 52.6%. Further, the p53-positive nuclei, normalised is 0.397% (inactive) in assay [2] (setting [15]); 74% (active) in assay [2] (setting [16]); 142% (active) in assay [2] (setting [17]); 137% (active) in assay [2] (setting [5]); 105% (active) in assay [2] (setting [18]); 0.165% in assay [2] (setting [19]). Also, the p53-positive nuclei, normalised in assay [2] (setting [20]) was determined as 72.4%; in assay [2] (setting [21]), 167%; in assay [2] (setting [6]), 159%; in assay [2] (setting [22]), 137%.
For `Nc1ccn(C2C=C(CO)C(O)C2O)c(=O)n1` (stereo not drawn), the nuclei count, normalised in assay [1] (measured here: cell number at 24 h, Library stock concentration: 500 nM) turned out to be 108%; in assay [1] (measured here: cell number at 24 h, Library stock concentration: 1.5 uM) it was 117%; in assay [1] (measured here: cell number at 24 h, Library stock concentration: 4.6 uM), 110%; in assay [1] (measured here: cell number at 24 h, Library stock concentration: 13.7 uM), 119%; in assay [1] (measured here: cell number at 24 h, Library stock concentration: 41 uM), 115%; in assay [1] (measured here: cell number at 24 h, Library stock concentration: 123 uM), 83.8%. Moreover, the nuclei count, normalised in assay [1] (measured here: cell number at 24 h, Library stock concentration: 370 uM) turned out to be 70%; in assay [1] (measured here: cell number at 24 h, Library stock concentration: 1.111 mM), 73.4%; in assay [1] (measured here: cell number at 24 h, Library stock concentration: 3.333 mM), 65.6%; in assay [1] (setting [10]), 65.3%; in assay [1] (measured here: cell number at 48 h, Library stock concentration: 500 nM), 109%; in assay [1] (measured here: cell number at 48 h, Library stock concentration: 1.5 uM), 111%. Further, the nuclei count, normalised in assay [1] (measured here: cell number at 48 h, Library stock concentration: 4.6 uM) stood at 111%; in assay [1] (measured here: cell number at 48 h, Library stock concentration: 13.7 uM), 117%; in assay [1] (measured here: cell number at 48 h, Library stock concentration: 41 uM) it was 105%; in assay [1] (measured here: cell number at 48 h, Library stock concentration: 123 uM) it was 67.3%; in assay [1] (measured here: cell number at 48 h, Library stock concentration: 370 uM) it was 54.3%; in assay [1] (measured here: cell number at 48 h, Library stock concentration: 1.111 mM), 57.7%. In addition, the nuclei count, normalised stood at 52.7% in assay [1] (measured here: cell number at 48 h, Library stock concentration: 3.333 mM) and 52% in assay [1] (setting [14]). Further, the p53-positive nuclei, normalised in assay [2] (Library stock concentration: 500 nM) is -0.14% (inactive); in assay [2] (Library stock concentration: 1.5 uM) it was -0.145% (inactive); in assay [2] (Library stock concentration: 4.6 uM), 0.0813% (inactive); in assay [2] (Library stock concentration: 13.7 uM), -0.00208% (inactive); in assay [2] (Library stock concentration: 41 uM), -0.138% (inactive); in assay [2] (Library stock concentration: 123 uM), 0.289% (inactive). Further, the p53-positive nuclei, normalised in assay [2] (Library stock concentration: 370 uM) was -0.0266% (inactive); in assay [2] (Library stock concentration: 1.111 mM), 0.668% (inactive); in assay [2] (Library stock concentration: 3.333 mM), 0.138% (inactive); in assay [2] (setting [18]) it was 0.496% (inactive); in assay [2] (measured here: p53 positive nuclei at 24 h, Library stock concentration: 500 nM), 0.0935%; in assay [2] (measured here: p53 positive nuclei at 24 h, Library stock concentration: 1.5 uM) it was -0.093%. In addition, the p53-positive nuclei, normalised in assay [2] (measured here: p53 positive nuclei at 24 h, Library stock concentration: 4.6 uM) is -0.13%; in assay [2] (measured here: p53 positive nuclei at 24 h, Library stock concentration: 13.7 uM) it was 0.115%; in assay [2] (measured here: p53 positive nuclei at 24 h, Library stock concentration: 41 uM) it was -0.0784%; in assay [2] (measured here: p53 positive nuclei at 24 h, Library stock concentration: 123 uM), 0.089%; in assay [2] (measured here: p53 positive nuclei at 24 h, Library stock concentration: 370 uM), 0.146%; in assay [2] (measured here: p53 positive nuclei at 24 h, Library stock concentration: 1.111 mM), 0.68%. In addition, the p53-positive nuclei, normalised stood at 0.184% in assay [2] (measured here: p53 positive nuclei at 24 h, Library stock concentration: 3.333 mM) and 0.519% in assay [2] (setting [22]).
